Experimental data taken from PubChem BioAssay AID493194 (Broad Institute, 2011).
Results with a measured potency or affinity are listed apart. Records with an inconclusive call do not appear. The source made the active and inactive calls.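 The calls were made as follows: active = a valid curve of falling signal whose half-effect concentration is at most ten times the top tested dose; inconclusive = flat curve at 30 to 70% inhibition, or poor fit; inactive = signal rise, flat within 30%, or potency beyond limit.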

Molecular target: Scavenger receptor class B member 1 (Mus musculus) (UniProt Q61009)
Sequence (Q61009 whole entry, looked up): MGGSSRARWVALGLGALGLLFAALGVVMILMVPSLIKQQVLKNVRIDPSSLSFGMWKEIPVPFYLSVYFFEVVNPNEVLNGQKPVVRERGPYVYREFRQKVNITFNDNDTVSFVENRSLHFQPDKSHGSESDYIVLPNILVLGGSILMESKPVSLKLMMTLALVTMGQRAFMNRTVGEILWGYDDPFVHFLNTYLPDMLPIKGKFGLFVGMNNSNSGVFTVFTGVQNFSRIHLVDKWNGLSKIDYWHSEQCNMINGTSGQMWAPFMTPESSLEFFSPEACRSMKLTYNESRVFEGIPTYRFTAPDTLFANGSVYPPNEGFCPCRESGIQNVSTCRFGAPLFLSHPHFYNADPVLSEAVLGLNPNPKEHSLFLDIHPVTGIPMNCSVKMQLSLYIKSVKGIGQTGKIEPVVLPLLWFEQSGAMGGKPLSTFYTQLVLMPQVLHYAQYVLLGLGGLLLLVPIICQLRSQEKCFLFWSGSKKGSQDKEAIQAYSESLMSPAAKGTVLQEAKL
Assay: inhibitors of SR-BI mediated HDL lipid uptake, dose response, ldlA[mSR-BI] cells, fluorescence, cherry pick (AID 493194);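 also: CHO cells lacking LDL receptor and overexpressing mouse SR-BI; cellular uptake of fluorescently labeled HDL measured as cell fluorescence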

CC(=O)Nc1cccc(NC(=O)c2ccc3c(c2)CCN3S(=O)(=O)c2ccccc2)c1
outcome: inactive

CC(C)C(C(=O)OCC(=O)c1ccc2c(c1)NC(=O)CO2)N1C(=O)c2ccccc2C1=O (centres undefined)
outcome: inactive

CC(CCc1ccccc1)NC(=O)C1CCN(C(=O)c2sccc2-n2cccc2)CC1 (centres undefined)
outcome: inactive

COc1cc(OC)cc(C(=O)N[C@H](C(=O)Nc2nc(-c3ccc(F)c(F)c3)cs2)C(C)C)c1
outcome: inactive

Cc1cccc(NC(=O)c2cc(-c3cc(C)cc(C)c3O)n[nH]2)c1
outcome: inactive

CC(C)C(=O)Nc1sc2c(c1-c1nc3ccccc3[nH]1)CCCC2
outcome: inactive

Cc1cccc(N2CCN(C(=O)CN(C)S(=O)(=O)c3ccc4c(c3)CCC(=O)N4)CC2)c1C
outcome: inactive

Cc1ccc(OCC(=O)NNC(=O)C2CCN(c3ncnc4sc(C)c(C)c34)CC2)cc1
outcome: inactive

O=C(CN1CCN(c2ncc(C(F)(F)F)cc2Cl)CC1)NCCNc1ncc(C(F)(F)F)cc1Cl
outcome: inactive

O=C(NC1CCCC1)C(c1c[nH]c2ccccc12)N(C(=O)Cn1nnc(-c2ccc(Cl)cc2)n1)c1ccccc1 (centres undefined)
outcome: inactive

CCCCNc1c(-c2ccc(-c3ccc(C(C)=O)cc3)c(OC)c2)nc2cnccn12
outcome: inactive

COC(=O)C1=CN(c2ccc(F)c(F)c2)C=C(C(=O)OC)C1c1ccc([N+](=O)[O-])cc1
outcome: inactive

C=CCOC(=O)c1[nH]c2c(c1C)C(=O)CC(c1cc(OC)c(OC)c(OC)c1)C2 (centres undefined)
outcome: inactive

COc1cc(OC)cc(C(=O)N[C@H](C(=O)OCC(=O)c2ccc3c(c2)NC(=O)CO3)C(C)C)c1
outcome: inactive
